Data reported in ChEMBL document CHEMBL3433997, “St. Jude Leishmania screening dataset” (2016).

These molecules were tested against Solute carrier family 2, facilitated glucose transporter member 1 (Homo sapiens) (UniProt P11166) (assay: ST_JUDE_LEISH: Cytotoxicity at 2uM final concentration against transgenic Leishmania Mexicana promastigotes LmGLUT1 that are glucose transport deficient and complemented with the human glucose transporter GLUT1. Activity is measured by DNA content using SYBR green in vitro).
Solute carrier family 2, facilitated glucose transporter member 1 (Homo sapiens), sequence (P11166 whole entry): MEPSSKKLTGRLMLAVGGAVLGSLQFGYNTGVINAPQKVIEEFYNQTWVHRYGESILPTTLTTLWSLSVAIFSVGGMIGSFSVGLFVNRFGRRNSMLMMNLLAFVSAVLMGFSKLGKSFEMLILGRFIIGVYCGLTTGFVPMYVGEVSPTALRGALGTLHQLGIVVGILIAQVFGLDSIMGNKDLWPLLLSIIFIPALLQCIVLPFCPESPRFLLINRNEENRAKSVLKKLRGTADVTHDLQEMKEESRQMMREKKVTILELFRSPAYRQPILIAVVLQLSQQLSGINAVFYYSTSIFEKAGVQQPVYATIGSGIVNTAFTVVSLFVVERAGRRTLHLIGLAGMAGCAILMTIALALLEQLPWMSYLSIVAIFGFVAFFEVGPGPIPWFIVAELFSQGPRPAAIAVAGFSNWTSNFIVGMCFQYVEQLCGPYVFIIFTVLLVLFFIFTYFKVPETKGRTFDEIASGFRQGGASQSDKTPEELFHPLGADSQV
Type: functional

SMILES	inhibition
COc1cc(-c2nc(-c3ccccc3)c(-c3ccccc3)[nH]2)cc(OC)c1O	-0.19%
CNC(=O)c1cc(S(=O)(=O)N2CCN(c3ccccn3)CC2)c(C)s1	-1.34%
CN1CCN(S(=O)(=O)c2ccc3nccc(Nc4ccc(Oc5ccccc5)cc4)c3c2)CC1	-3.11%
COc1ccc(-c2cccc(NC(=O)c3cccc(Cl)c3)c2)cc1CNC(C)C	1.6%
CN1CCN(c2ccc3[nH]c(-c4ccc(Cc5cc(Cl)ccc5OCc5ccccc5)o4)nc3c2)CC1	1%
CC(C)CC(NC(=O)c1cc2ccccc2s1)C(=O)N1CCCCCC1c1ccc(C(C)(C)C)cc1 (stereo unspecified)	-2.77%
O=C(Nc1ccc(-c2nc3ccccc3[nH]2)cc1)C1CCN(Cc2ccccc2)CC1	16.2%
CCc1cc(-c2onc(C(F)(F)F)c2-c2ccccc2)c(O)cc1OC	3.95%
Cc1ccc(CNc2ccc3ncc(-c4cccc(C(=O)NCCN(C)C)c4)n3n2)c(C)c1	5.82%
CCc1cc2c(Sc3nc4ccccc4[nH]3)ncnc2s1	0.94%
Cc1cc(=O)c(C2CCC(c3ccc(Cl)cc3)CC2)c(C)[nH]1 (stereo unspecified)	2.3%
CS(=O)(=O)c1cccc(-c2cnc3[nH]cc(-c4ccc(C(=O)O)cc4)c3c2)c1	1.01%
O=C(/C=C/c1ccc(CNCCN2CCOCC2)cc1)NCCc1ccccc1	0.21%
COc1ccc(NC(=O)/C=C/c2ccccc2Cl)cc1OCCN1CCC(NC2CC2)CC1	8.25%
Nc1nccc(-c2ccc3c(-c4cccc(F)c4)cnc(N)c3c2)n1	-0.44%
CCN(CC)C(=O)C(=O)c1c[nH]c2ccc(Cl)cc12	3.24%
